Source: PubChem BioAssay (NCATS)
Records with an inconclusive call do not appear. Activity calls are given as the source filed them. The call rests on the fitted dose curve; in most records, active means well fitted inhibition curve with a large enough effect; inconclusive means small, poorly fitted or top-dose-only effect; inactive means flat fitted curve, though single readings scatter. Where a SMILES comes first, the peptide text is derived from it. The star is where a group is joined. Cbz = O=C(OCc1ccccc1)*; CH2F = FC*

Legend:
CRL-7250 = normal cell line; assay: Cytotoxic Profiling of Annotated Libraries Using Quantitative High-Throughput Screening (AID 1296008); conditions: Five cell lines viability, CellTiter-Glo ATP luminescence, 48-72 h; max response: stronger effect = lower value; on max response: on the % scale 0 is the no-effect control and ±100 the full control effect
Outline: (§1)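 Cytotoxicity was measured as CellTiter-Glo ATP luminescence, read after 10 min at room temperature. Compound treatment of the cells lasted 48 or 72 hr at 37 degrees Celsius in a qHTS format.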

HEK293 = assay: as above; conditions: Five cell lines viability, CellTiter-Glo ATP luminescence, 48-72 h; max response: stronger effect = lower value
Outline: as §1

HaCat [1] = assay: as above; conditions: Five cell lines viability, CellTiter-Glo ATP luminescence, 48-72 h; max response: stronger effect = lower value
Outline: as §1

KB-3-1 = assay: as above; conditions: Five cell lines viability, CellTiter-Glo ATP luminescence, 48-72 h; max response: stronger effect = lower value
Outline: as §1

NIH3T3 = assay: as above; conditions: Five cell lines viability, CellTiter-Glo ATP luminescence, 48-72 h; max response: stronger effect = lower value
Outline: as §1

HACAT [2] = assay: qHTS assay to identify novel small-molecules to repurpose for Merkel cell carcinoma treatment (AID 1296009); conditions: MCC and control cell lines, CellTiter-Glo viability, 72 h; at 44.8 µM (top of the series) unless noted
Outline: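 Cell viability measured by CellTiter-Glo following 72 hr compound treatment at 37 degree celsius, with NPC and MIPE libraries tested in 8- and 11-point concentration series.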

Measured: max response
Further: nearly all actives have a fitted effect of over 60% in size.

CC(NC(=O)[C@H](Cc1ccccc1)NC(=O)OCc1ccccc1)C(=O)CF (stereo partly specified)
inactive: CRL-7250 | HEK293 -1.18% | HaCat [1] | KB-3-1 | NIH3T3 2.43% | HACAT [2]

CCC(C)(C)C1CCc2c(sc(NC(=O)c3ccc(Br)cc3)c2C#N)C1 (stereo unspecified)
inactive: CRL-7250 -2.34% | HEK293 2.37% | HaCat [1] | KB-3-1 | NIH3T3 3.88% | HACAT [2]

O=C(O)/C=C/c1ccc2occc2c1O[C@@H]1O[C@H](CO)[C@@H](O)[C@H](O)[C@H]1O
inactive: CRL-7250 -6.75% | HEK293 1.57% | HaCat [1] | KB-3-1 | NIH3T3 | HACAT [2]

COCC1OC(n2cnc3c(=O)[nH]cnc32)C(O)C1O (stereo unspecified)
inactive: CRL-7250 | HEK293 -3.16% | HaCat [1] | KB-3-1 2.47% | NIH3T3 -2.27% | HACAT [2]

COC(=O)C1=CO[C@@H](O[C@@H]2O[C@H](CO)[C@@H](O)[C@H](O)[C@H]2O)C2C1CC(O)C2C (stereo partly specified)
inactive: CRL-7250 -13.7% | HEK293 0.336% | HaCat [1] | KB-3-1 | NIH3T3 -5.32% | HACAT [2]

Cc1onc(-c2ccccc2Cl)c1C(=O)N(C)c1ccc(Cl)cc1
inactive: CRL-7250 | HEK293 -12.8% | HaCat [1] | KB-3-1 4.59% | NIH3T3 | HACAT [2]

COC(=O)CC[C@H](NC(=O)[C@H](CC(C)C)NC(=O)OCc1ccccc1)C(=O)N[C@@H](Cc1cnc[nH]1)C(=O)N[C@@H](CC(=O)OC)C(=O)CF (Cbz-LE(OMe)HD(OMe)-CH2F)
inactive: CRL-7250 | HEK293 2.63% | HaCat [1] | KB-3-1 | NIH3T3 | HACAT [2] inactive [at 9.27 µM]

C/C=C/C=C/[C@@H]1O[C@](O)([C@H](CC)C(=O)NC/C=C/C=C(\C)[C@@H](OC)[C@@H](C)[C@@H]2O[C@H](/C=C/C=C/C=C(\C)C(=O)c3c(O)ccn(C)c3=O)[C@H](O)[C@@H]2O)[C@H](O)[C@H](O)C1(C)C
inactive: CRL-7250 -0.994% | HEK293 -2.35% | HaCat [1] | KB-3-1 | NIH3T3 2.66% | HACAT [2] inactive [at 9.27 µM]

C=C[C@@]1(C)CCC2=C([C@H]1OC(C)=O)[C@H](OC(C)=O)CC1[C@](C)(C(=O)OC)CC[C@H](OC(C)=O)[C@]21C (stereo partly specified)
inactive: CRL-7250 -6.44% | HEK293 0.95% | HaCat [1] | KB-3-1 | NIH3T3 | HACAT [2] inactive [at 17.4 µM]

CC(C)CC(c1c(O)c(C=O)c(O)c(C=O)c1O)C1CCC(C)(O)C2CC(C(C)(C)O)CCC12C (stereo unspecified)
inactive: CRL-7250 -4.35% | HEK293 -7.48% | HaCat [1] | KB-3-1 | NIH3T3 0.233% | HACAT [2] inactive [at 17.4 µM]

COC1OC(O)C2(CCC3(O2)C(C)CC2OC(=O)C4(C)CCCC3(C)C24)C1O (stereo unspecified)
inactive: CRL-7250 | HEK293 -1.02% | HaCat [1] | KB-3-1 -1.51% | NIH3T3 1.38% | HACAT [2]

Cc1ccc(Nc2nnc(-c3ccc([N+](=O)[O-])cc3)o2)cc1Cl
inactive: CRL-7250 | HEK293 -16.7% | HaCat [1] | KB-3-1 -2.92% | NIH3T3 | HACAT [2]

COc1cc2c(c(OC)c1O)C(c1ccc(O)cc1)C1C(=O)OC3C(COC(=O)C1=C2)OC(CO)(OC1OC(COC(=O)/C=C/c2ccc(OC4OC(C)C(O)C(O)C4O)cc2)C(O)C(O)C1O)C3O (stereo unspecified)
inactive: CRL-7250 2.78% | HEK293 -18.4% | HaCat [1] | KB-3-1 -2.91% | NIH3T3 | HACAT [2] inactive [at 9.27 µM]

CC(C)CC(=O)O[C@@H]1O[C@H](CO)[C@@H](O[C@H]2O[C@H](C)[C@@H](N[C@H]3C=C(CO)[C@@H](O[C@H]4O[C@H](CO)[C@@H](O[C@H]5O[C@H](CO)[C@@H](O[C@H]6O[C@H](CO)[C@@H](O)[C@H](O)[C@H]6O)[C@H](O)[C@H]5O)[C@H](O)[C@H]4O)[C@H](O)[C@H]3O)[C@H](O)[C@H]2O)[C@H](O)[C@H]1O
inactive: CRL-7250 1.09% | HEK293 -7.41% | HaCat [1] | KB-3-1 | NIH3T3 -2.08% | HACAT [2] inactive [at 9.27 µM]

CC(C)NC(=O)c1ccc(C#Cc2ccncc2)cn1
inactive: CRL-7250 -8.3% | HEK293 -19.1% | HaCat [1] | KB-3-1 | NIH3T3 | HACAT [2]

CCC(C)C(=O)O[C@H]1[C@@H](O[C@H]2O[C@H](CO)[C@@H](O)[C@H](O)[C@H]2O)O[C@H](CO)[C@@H](O)[C@@H]1O (stereo partly specified)
inactive: CRL-7250 -1.24% | HEK293 -6.33% | HaCat [1] | KB-3-1 -0.199% | NIH3T3 2.16% | HACAT [2] inactive [at 17.4 µM]
